Assay results published in PubChem BioAssay (EPA / NIEHS).
Calls of active or inactive are those of the source. The calls were made as follows: active = hit-call score of the fitted dose curve at least 0.9, where 1 is the maximum; inactive = score below 0.9.

Assays:
[1] = molecular target: Transcription factor E2F1 (Homo sapiens) (UniProt Q01094); assay: ATG_E2F_CIS: Attagene CIS-FACTORIAL HepG2 Assay for human E2F Transcription Factor 1 (AID 2282935); conditions: HepG2 Attagene cis-reporter, E2F reporter RNA transcripts; actives raise or lower the signal
Sequence of Transcription factor E2F1 (Homo sapiens) (Q01094 whole entry, looked up): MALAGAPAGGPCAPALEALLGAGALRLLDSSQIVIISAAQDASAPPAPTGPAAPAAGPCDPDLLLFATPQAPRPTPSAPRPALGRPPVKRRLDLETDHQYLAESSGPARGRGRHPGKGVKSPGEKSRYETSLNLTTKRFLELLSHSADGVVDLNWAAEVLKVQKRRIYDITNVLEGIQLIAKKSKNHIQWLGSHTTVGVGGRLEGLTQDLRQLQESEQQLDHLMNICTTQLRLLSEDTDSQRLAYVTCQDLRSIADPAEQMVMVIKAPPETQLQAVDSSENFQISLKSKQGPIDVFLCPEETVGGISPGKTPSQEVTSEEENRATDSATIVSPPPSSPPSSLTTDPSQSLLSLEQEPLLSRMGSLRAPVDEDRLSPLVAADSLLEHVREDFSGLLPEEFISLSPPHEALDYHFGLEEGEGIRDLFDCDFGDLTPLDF
Summary of the method: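 Liver-derived HepG2 cells expressing transfected promoter-driven reporter units received test chemical for 24 hours. Signal gains or losses were fitted bidirectionally against DMSO.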

[2] = ATG_E_Box_CIS: Attagene CIS-FACTORIAL HepG2 Assay for human Enhancer Box (E-box) (AID 2282936); conditions: HepG2 E-box cis-reporter transcription, actives raise or lower the signal
Summary of the method: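 In this cell-based setup, HepG2 cells bearing transfected promoter-driven reporter units were exposed to chemicals for 24 h; reporter transcripts were amplified, 6-FAM-labelled, cut with HpaI and sized by capillary electrophoresis.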

[3] = ATG_M_61_CIS: Attagene CIS-FACTORIAL HepG2 Assay for M61 Transcription Factor (Internal Marker) (AID 2282937); conditions: HepG2 Attagene CIS-FACTORIAL M61 internal marker reporter; actives raise or lower the signal
Summary of the method: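 Readout is reporter mRNA by RT-PCR, fluorescent primer extension and capillary electrophoresis, with gain or loss fitted relative to DMSO. Transfected HepG2 cells carrying endogenous-TF-driven cis reporters were exposed to chemicals for 24 hours.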

[4] = ATG_EGR_CIS: Attagene CIS-FACTORIAL HepG2 Assay for human Early Growth Response 1 (EGR1) (AID 2282938); conditions: HepG2 Attagene CIS-FACTORIAL EGR reporter mRNA; actives raise or lower the signal
Summary of the method: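 After 24 h compound exposure, RNA from reporter-transfected HepG2 cells was reverse-transcribed, PCR-amplified, fluorescently labelled and resolved by capillary electrophoresis. EGR1 reporter transcript changes, up or down, were fitted against DMSO, reflecting endogenous transcription-factor activity.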

[5] = ATG_M_19_CIS: Attagene CIS-FACTORIAL HepG2 Assay for M19 Transcription Factor (Internal Marker) (AID 2282939); conditions: HepG2 Attagene CIS-FACTORIAL M19 internal marker reporter; actives raise or lower the signal
Summary of the method: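 Chemical-treated HepG2 (24 h) with MRTU constructs; reporter transcripts detected by fluorescent RT-PCR fragment analysis on capillary electrophoresis. Internal background marker, DMSO as baseline.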

[6] = ATG_ERE_CIS: Attagene CIS-FACTORIAL HepG2 Assay for Estrogen Response Element (ERE) (AID 2282940); conditions: HepG2 ERE cis-reporter, Attagene RNA transcript; actives raise or lower the signal
Summary of the method: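 Human liver cells (HepG2) bearing transiently transfected, promoter-regulated reporter units were exposed 24 h. Reporter mRNA induction was detected by capillary electrophoresis of labelled RT-PCR products and fitted bidirectionally to DMSO.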

[7] = ATG_Ets_CIS: Attagene CIS-FACTORIAL HepG2 Assay for human Erythroblast Transformation Specific (ETS) (AID 2282941); conditions: HepG2 ETS cis-reporter transcription, actives raise or lower the signal
Summary of the method: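 RT-PCR/capillary electrophoresis fluorescence read-out of reporter mRNA; HepG2 transient multi-reporter transfection; 24 h compound exposure; gain or loss of signal fitted bidirectionally relative to DMSO.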

[8] = molecular target: Hepatocyte nuclear factor 3-beta (Homo sapiens) (UniProt Q9Y261); assay: ATG_FoxA2_CIS: Attagene CIS-FACTORIAL HepG2 Assay for human Forkhead box A2 (FOXA2) (AID 2282942); conditions: HepG2 cis-reporter transcription factor activity, 24 h; actives raise or lower the signal
Sequence of Hepatocyte nuclear factor 3-beta (Homo sapiens) (Q9Y261 whole entry, looked up): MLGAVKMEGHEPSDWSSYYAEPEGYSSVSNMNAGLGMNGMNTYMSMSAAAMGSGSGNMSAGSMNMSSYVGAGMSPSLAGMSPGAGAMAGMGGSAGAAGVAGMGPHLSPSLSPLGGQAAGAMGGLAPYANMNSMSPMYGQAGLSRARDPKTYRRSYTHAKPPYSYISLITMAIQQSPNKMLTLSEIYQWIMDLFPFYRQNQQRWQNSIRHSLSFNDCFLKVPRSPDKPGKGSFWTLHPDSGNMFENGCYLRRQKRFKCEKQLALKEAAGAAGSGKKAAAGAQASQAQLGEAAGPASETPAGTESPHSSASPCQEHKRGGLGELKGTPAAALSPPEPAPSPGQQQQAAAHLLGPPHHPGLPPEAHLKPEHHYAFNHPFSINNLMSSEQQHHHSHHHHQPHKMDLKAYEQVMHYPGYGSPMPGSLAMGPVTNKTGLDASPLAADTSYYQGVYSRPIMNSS
Summary of the method: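 Endogenous transcription factor activity is captured via cis-element-driven reporter transcripts in transfected HepG2. Total RNA taken at 24 h post-dosing; labelled RT-PCR products resolved by capillary electrophoresis. Gain or loss fitted versus DMSO.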

[9] = ATG_FoxO_CIS: Attagene CIS-FACTORIAL HepG2 Assay for human Forkhead box O (FoxO) (AID 2282943); conditions: HepG2 Attagene cis-reporter, FoxO element, mRNA; actives raise or lower the signal
Summary of the method: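 Transfected HepG2 reporter cells exposed to test chemical for 24 h; reporter RNA measured by reverse transcription, PCR and fluorescent capillary electrophoresis; curves fitted for increases and decreases against DMSO.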

[10] = ATG_GLI_CIS: Attagene CIS-FACTORIAL HepG2 Assay for human Zinc Finger Protein GLI1 (AID 2282945); conditions: HepG2, Attagene cis-factorial reporter mRNA, GLI element; actives raise or lower the signal
Summary of the method: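 Transiently transfected HepG2 cells report endogenous transcription factor activity via cis-element-driven reporter units. After 24 h compound exposure, reporter mRNA was measured by RT-PCR with capillary electrophoresis; bidirectional fitting against DMSO baseline.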

[11] = ATG_GRE_CIS: Attagene CIS-FACTORIAL HepG2 Assay for human Glucocorticoid Response Elements (GRE) (AID 2282947); conditions: HepG2 GRE cis-reporter, Attagene multiplex mRNA; actives raise or lower the signal
Summary of the method: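 Fluorescence intensity of reporter-specific cDNA fragments, separated by capillary electrophoresis, provides the signal. Constructs carry cis-regulating promoters in transiently transfected HepG2 liver cells; 24 h incubation; fitting is bidirectional against DMSO.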

[12] = ATG_ISRE_CIS: Attagene CIS-FACTORIAL HepG2 Assay for human Interferon Regulatory Factor 1 (IRF1) binding to an Interferon-Stimulated Response Element (ISRE) (AID 2282948); conditions: HepG2 ISRE cis-reporter (Attagene), mRNA transcription readout; actives raise or lower the signal
Summary of the method: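 Read-out: fluorescent RT-PCR products resolved by capillary electrophoresis, reporting endogenous transcription factor activity via ISRE-driven reporter mRNA in transfected HepG2 cells dosed for 24 h; gain or loss fitted relative to DMSO.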

[13] = ATG_M_32_CIS: Attagene CIS-FACTORIAL HepG2 Assay for M32 Transcription Factor (Internal Marker) (AID 2282949); conditions: HepG2 Attagene cis-factorial M32 reporter, mRNA; actives raise or lower the signal;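 also: background control marker of the multiplexed CIS panel rather than a real target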
Summary of the method: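 HepG2 human liver cells transiently transfected with cis-promoter-driven multiple reporter transcription units, dosed 24 h. Reporter mRNA quantified by RT-PCR, FAM-labelled primer extension, HpaI digest and capillary electrophoresis; bidirectional fit versus DMSO baseline.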

[14] = ATG_M_06_CIS: Attagene CIS-FACTORIAL HepG2 Assay for M06 Transcription Factor (Internal Marker) (AID 2282950); conditions: HepG2 Attagene CIS-FACTORIAL M06 internal marker reporter; actives raise or lower the signal
Summary of the method: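 Cells (HepG2, transiently carrying cis-driven reporter units) receive chemical for 24 h before RNA isolation. Reporter cDNA is PCR-amplified, FAM-labelled by primer extension, HpaI-digested and sized on a capillary analyser.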

[15] = molecular target: Hypoxia-inducible factor 1-alpha (Homo sapiens) (UniProt Q16665); assay: ATG_HIF1a_CIS: Attagene CIS-FACTORIAL HepG2 Assay for human Hypoxia Inducible Factor 1 (HIF1A) (AID 2282951); conditions: HepG2 Attagene cis-factorial HIF1a reporter transcription; actives raise or lower the signal
Sequence of Hypoxia-inducible factor 1-alpha (Homo sapiens) (Q16665 whole entry, looked up): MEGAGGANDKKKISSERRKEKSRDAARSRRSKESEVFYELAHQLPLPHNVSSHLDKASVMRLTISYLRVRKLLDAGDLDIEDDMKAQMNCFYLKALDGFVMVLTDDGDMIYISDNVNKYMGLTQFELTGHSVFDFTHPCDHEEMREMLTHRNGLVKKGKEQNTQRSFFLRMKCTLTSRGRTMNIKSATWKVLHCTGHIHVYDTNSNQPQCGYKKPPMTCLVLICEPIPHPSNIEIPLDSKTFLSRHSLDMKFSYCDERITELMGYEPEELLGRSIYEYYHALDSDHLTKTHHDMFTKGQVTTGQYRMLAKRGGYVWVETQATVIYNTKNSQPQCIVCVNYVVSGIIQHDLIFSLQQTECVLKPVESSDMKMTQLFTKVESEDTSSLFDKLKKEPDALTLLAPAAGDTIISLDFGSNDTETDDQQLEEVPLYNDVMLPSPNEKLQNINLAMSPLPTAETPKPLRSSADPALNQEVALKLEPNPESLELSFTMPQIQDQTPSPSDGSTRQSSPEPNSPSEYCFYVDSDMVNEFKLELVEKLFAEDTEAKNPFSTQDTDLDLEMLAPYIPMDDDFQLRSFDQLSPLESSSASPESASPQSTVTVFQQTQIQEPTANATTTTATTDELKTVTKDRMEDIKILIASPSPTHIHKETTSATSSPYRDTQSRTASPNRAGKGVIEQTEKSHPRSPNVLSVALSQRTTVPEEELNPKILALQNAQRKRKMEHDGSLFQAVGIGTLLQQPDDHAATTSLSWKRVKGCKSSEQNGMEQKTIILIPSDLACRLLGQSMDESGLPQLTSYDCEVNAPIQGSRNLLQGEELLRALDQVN
Summary of the method: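 Activity is fitted in both directions relative to DMSO. Reporter transcripts are read by RT-PCR, fluorescent primer extension and capillary electrophoresis after 24 h chemical treatment. The cells are HepG2 carrying transiently transfected cis-element-driven reporter units responding to endogenous factors.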

[16] = molecular target: Heat shock factor protein 1 (Homo sapiens) (UniProt Q00613); assay: ATG_HSE_CIS: Attagene CIS-FACTORIAL HepG2 Assay for human Heat Shock Transcription Factor 1 (HSE) (AID 2282953); conditions: HepG2 HSE cis-reporter, Attagene RNA transcription; actives raise or lower the signal
Sequence of Heat shock factor protein 1 (Homo sapiens) (Q00613 whole entry, looked up): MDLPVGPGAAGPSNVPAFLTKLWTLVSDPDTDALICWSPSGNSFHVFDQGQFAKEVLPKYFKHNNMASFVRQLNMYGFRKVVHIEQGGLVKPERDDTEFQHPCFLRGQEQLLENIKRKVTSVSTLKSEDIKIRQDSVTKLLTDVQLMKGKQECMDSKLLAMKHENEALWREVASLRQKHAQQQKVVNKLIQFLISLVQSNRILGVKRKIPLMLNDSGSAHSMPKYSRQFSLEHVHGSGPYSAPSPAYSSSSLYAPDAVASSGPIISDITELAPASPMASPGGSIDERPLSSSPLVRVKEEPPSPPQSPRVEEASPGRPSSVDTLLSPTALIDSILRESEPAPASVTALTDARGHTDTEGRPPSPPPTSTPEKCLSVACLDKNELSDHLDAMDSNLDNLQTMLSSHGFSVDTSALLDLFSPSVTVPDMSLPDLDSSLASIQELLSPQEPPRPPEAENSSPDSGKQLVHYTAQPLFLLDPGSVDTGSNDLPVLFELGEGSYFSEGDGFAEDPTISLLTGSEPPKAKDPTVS
Summary of the method: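 Liver-derived HepG2 cells carry transiently introduced multiple reporter units governed by cis promoters. Reporter RNA measured 24 h post-dose through reverse transcription, PCR amplification, fluorescent labelling and capillary electrophoresis, normalised to DMSO.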

[17] = ATG_MRE_CIS: Attagene CIS-FACTORIAL HepG2 Assay for human Metal Responsive Element (MRE) (AID 2282954); conditions: HepG2 MRE cis-reporter transcription, Attagene multiplex; actives raise or lower the signal
Summary of the method: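 Measured here is mRNA induction from an MRE cis-element reporter in HepG2 after 24 h, quantified by fluorescence of labelled RT-PCR products on capillary electrophoresis; gain- and loss-of-signal fits use DMSO as baseline.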

[18] = ATG_GATA_CIS: Attagene CIS-FACTORIAL HepG2 Assay for human GATA Binding Protein (AID 2282944); conditions: HepG2 GATA cis-element reporter, Attagene multiplex mRNA; actives raise or lower the signal
Summary of the method: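 Transfected cis-reporter HepG2 cells were treated with chemicals for 24 hours. Total RNA was then converted to cDNA, amplified with reporter-specific primers and analysed by fluorescent capillary electrophoresis, using DMSO-treated wells as baseline.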

Measured: AC50

N#Cc1cc(Br)c(O)c(Br)c1
active: [6] 6.61 µM | [17] 39.9 µM
not listed: [18]
inactive: all other assays above

CC(C)Oc1cc(-n2nc(C(C)(C)C)oc2=O)c(Cl)cc1Cl
active: [6] 12.8 µM | [16] 50 µM | [17] 25.1 µM
not listed: [4] | [18]
inactive: all other assays above

CCCCNC(=O)n1c(NC(=O)OC)nc2ccccc21
not listed: [4] | [18]
inactive: all other assays above

CS/C(C)=N/OC(=O)N(C)SN(C)C(=O)O/N=C(\C)SC
not listed: [4]
inactive: all other assays above

COC(=O)c1ccccc1C(=O)OC
not listed: [4] | [18]
inactive: all other assays above

Cc1ccc(-c2c(Cl)nc(C#N)n2S(=O)(=O)N(C)C)cc1
not listed: [4] | [18]
inactive: all other assays above

COC(=O)N(OC)c1ccccc1COc1ccn(-c2ccc(Cl)cc2)n1
active: [7] 1.47 µM | [17] 2.65 µM
not listed: [4] | [18]
inactive: all other assays above
